From the supplement of paper PMC10338343
± gives the standard deviation.

tested on: MILI (PIWIL2) piRISC loaded with L1MC piRNA (26 nt); test: pre-steady-state target cleavage rate (min^-1); guide: L1MC piRNA 5'p-UAACUAAAUACUAUGCAAGCUGUAGG; MIWI and MILI are mouse PIWI proteins and EfPiwi is from a freshwater sponge; tags in brackets are library labels; higher = faster piRNA-guided slicing of the target; details: auxiliary factor: 500 nM mouse GTSF1
Procedure: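 Cleave-'n-Seq: a library of target RNAs (target site embedded in constant flanks, ACAGCATTCCGCGTTAGTGATATCCG... 5' flank; DNA-blocked outside the site) at 0.1 nM was incubated with 1 nM active mouse MILI or MIWI piRISC (synthetic 5'-monophosphorylated piRNA guide) with or without 500 nM mouse GTSF1 at 33 °C for 1 min to 16 h. Uncleaved targets were sequenced and normalised to non-target controls, and the pooled three trials were fitted to a burst-and-steady-state model to give the pre-steady-state cleavage rate (min^-1; k3 is constrained to at most 1e-4). Sequence is the target site only; target names encode pairing extent (gX:gY) and contiguous / 1-mismatch / 2-mismatch / bulge geometry. Fits with R² ≤ 0 are excluded.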

Row | Sequence | pre-steady-state target cleavage rate
1 | UCCUCCUAUAGCUUGCAUAGUAUUUAGUUA | 0.244 ± 0.015
2 | UCCUGGAUCAGCUUGCAUAGUUAUUUAGUUA | 0.00888 ± 0.004
3 | UCCUGCUACAGCUUGCUAAGUAUUUAGAAA | 0.0738 ± 0.017
4 | UCCUGGAUGAAGCUUGCAUAGUAUUUAGUUA | 0.224 ± 0.02
5 | UCCUGGUACAGCUUGCAUACUAUUUAGUUA | 0.104 ± 0.024
6 | UCCUGGAUGUCGUGCAUAGUAUUUAGUUA | 0.115 ± 0.014
7 | UCCUGGAUGAGCUUGCAUAGUAUUUCAGUUA | 0.207 ± 0.048
8 | UCCUGGAUGUGCUUGCAUAGUAUUUAGUUUA | 0.141 ± 0.015
9 | UCCUCCUACAGCUAGCAUAGUAUUUACAAA | 0.0849 ± 0.018
10 | UCCUGGUACAGCUUGCAUAGUAUAAAGUAA | 0.0705 ± 0.02
11 | UCCUGGAUGUGCUUCGAUAGUAUUUAGUAA | 0.0404 ± 0.011
12 | UCCUGCUUCAGCUUGCAUAGUAUUUUGUUA | 0.144 ± 0.025
13 | UCCUGGAUGUCCUUGCAAACUAUUUAGUUA | 0.00732 ± 0.0037
14 | UCCUGGAUGUCCUUGCAUAGUAUUAUCUUA | 0.0177 ± 0.0079
15 | UCCUGGAUGAGCUUGCAUAGUAUUUAGCUUA | 0.104 ± 0.026
16 | UCCUGGAUGUGCUAGCAUAGUAUUUAGUUA | 0.125 ± 0.013
17 | UCCUGGAUGUCCUUGCAUUGUAUUUAGUUA | 0.0543 ± 0.012
18 | UCCUGGAUGAGCAAGCAUAGUAUUUAGUUA | 0.12 ± 0.014
19 | UCCUGGAUGUCGUAGCAUAGUAUUUAGUUA | 0.0554 ± 0.011
20 | UCCUGGAUGUGCUUGCUUAGUAUUUAGAAA | 0.0749 ± 0.017
21 | UCCUGGUACAGCUUGCAUAGUAUUUGUUA | 0.0839 ± 0.022
22 | UCCUGGAACAGCUUGCAUAGUAUUUACAAA | 0.222 ± 0.048
23 | UCCUGGAUGUCGACGCAUAGUAUUUAGUUA | 0.0214 ± 0.0042
24 | UCCUGGUACAGCUUGCAAAGAAUUUAGUUA | 0.00951 ± 0.0059
25 | UCCUGGUACUGCUUGCAUACUAUUUAGUUA | 0.0502 ± 0.015

same assay, conditions: auxiliary factor: none (no GTSF1)

Row | Sequence | pre-steady-state target cleavage rate
26 | UCCUCCUAUAGCUUGCAUAGUAUUUAGUUA | 0.00658 ± 0.0019
27 | UCCUGGAUCAGCUUGCAUAGUUAUUUAGUUA | 0.00454 ± 0.0027
28 | UCCUGGAUGAAGCUUGCAUAGUAUUUAGUUA | 0.0106 ± 0.0031
29 | UCCUGGUACAGCUUGCAUACUAUUUAGUUA | 0.00577 ± 0.0035
30 | UCCUGGAUGUCGUGCAUAGUAUUUAGUUA | 0.00386 ± 0.0022
31 | UCCUGGAUGAGCUUGCAUAGUAUUUCAGUUA | 0.00415 ± 0.0028
32 | UCCUGGAUGUGCUUGCAUAGUAUUUAGUUUA | 0.00735 ± 0.0032
33 | UCCUGCUUCAGCUUGCAUAGUAUUUUGUUA | 0.00322 ± 0.0024
34 | UCCUGGAUGUGCUAGCAUAGUAUUUAGUUA | 0.00747 ± 0.0023
35 | UCCUGGAUGUCCUUGCAUUGUAUUUAGUUA | 0.00683 ± 0.002
36 | UCCUGGAUGAGCAAGCAUAGUAUUUAGUUA | 0.00601 ± 0.0021
37 | UCCUGGAUGUCGUAGCAUAGUAUUUAGUUA | 0.00344 ± 0.0024
38 | UCCUGGAUGUCGACGCAUAGUAUUUAGUUA | 0.00381 ± 0.0021
39 | UCCUGGUACUGCUUGCAUACUAUUUAGUUA | 0.00418 ± 0.0039
